Here are results for 64 compounds from PubChem BioAssay AID651820 (National Center for Advancing Translational Sciences (NCATS), 2012).

Screen size: about 340,000 compounds; about 12,000 (3.5%) were called active. Where a call stands in place of a potency, no number is given. Roughly 18% stayed inconclusive and do not appear here. Calls follow the shape of the dose curve; as a rule, active = well fitted inhibition curve with a large enough effect; inconclusive = small, poorly fitted or top-dose-only effect, or another doubt; inactive = no such curve, though single readings can be large or run the other way. This excerpt belongs to a sample that is enriched for actives.
Potency is read from the fitted curve at half-maximal effect.

This test is described as follows: qHTS Assay for Inhibitors of Hepatitis C Virus (HCV). The conditions noted are these: Huh7.5.1 HCVcc-Cre infection, luciferase reporter, 44 h; series mostly up to 41.8 µM. In short, it runs like this: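 Luciferase read-out (15 sec integration) after a 15 min room-temperature substrate step quantifies HCVcc-Cre infection. Cells, 1,000 per well, had compound added 4 h post-plating, then virus at ~0.5 moi, and were cultured 44 h.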
On the technique in general: Quantitative high-throughput screening tests each substance at several concentrations.
With `O=C(COC(=O)c1ccc2c(c1)OCCO2)NCc1ccccc1Cl`, the Potency result is “inactive”.

In the case of `NS(=O)(=O)c1cccc(NC(=O)CSc2nc3ccccc3n2-c2ccccc2)c1`, the Potency result is “inactive”.

Regarding `COc1ccc2[nH]c3c(c2c1)CCN[C@H]3C`, the Potency entry is “inactive”. On to `CCOC(=O)c1nc(Nc2ccc(C(=O)OC)cc2)c2ccccc2n1`, for which the Potency entry was “inactive”. Still for that read-out and setting: in the case of `O=C(NNc1c2ccccc2nc2ccccc12)c1cc2ccccc2cc1O` it was 2.82 µM (active). On the same count and under the same terms, in the case of `COc1ccc(OC)c(-n2c(=S)[nH]c3cc(C(=O)N4CCCCC4)ccc3c2=O)c1` it was “inactive”; in that of `CN(C(=O)CSc1nnc(-c2ccc(C(C)(C)C)cc2)n1C)C1CCS(=O)(=O)C1` (centres undefined), “inactive”. Still for that read-out and setting: in the case of `CC1CC2=C(CC1/C=N/NC(N)=S)C(C)(C)CCC2` (centres undefined) it was 6.31 µM (active); in that of `CC1(C)Cc2cccc(OCC(=O)NCc3ccccc3)c2O1`, “inactive”. On to `COc1ccc(-c2c(-c3cc(OC)cc(OC)c3)n(C)c3ccc(-c4ccn[nH]4)cc23)cc1`, for which the Potency is 11.2 µM (active). On the same count and under the same terms, in the case of `O=C(N/N=C/c1ccc(OC(=O)c2ccccc2Cl)cc1)c1ccc(O)cc1` it was “inactive”. On the same count and under the same terms, in the case of `COC(=O)[C@]1(Cc2ccccc2)N[C@H](CN(C)S(=O)(=O)c2ccc(F)cc2)[C@@H]2C(=O)N(Cc3ccccc3)C(=O)[C@@H]21` it was “inactive”; in that of `CCOc1ccccc1-c1cc(C(=O)N/N=C(\C)c2cccnc2)c2ccccc2n1`, “inactive”. Turning to `CCN(c1ccccc1)S(=O)(=O)c1cc(C(=O)NCc2ccccn2)ccc1C`, the Potency result was “inactive”. Still for that read-out and setting: in the case of `O=C(Nc1ccncc1)c1cc2ccccc2o1` it was “inactive”.

Take `O=C(NCCCc1ccccc1)C(=O)NCC1OCCN1S(=O)(=O)c1ccccc1` (centres undefined): the Potency entry was “inactive”. The same measure, in the same setting: in the case of `COc1ccccc1Oc1nc(-c2cccnc2)nc2ccccc12` it was “inactive”. Same read-out and setting: in the case of `S=C(NCC1CCCO1)N1CCN(c2ccc(Cl)c(Cl)c2)CC1` (centres undefined) it was 10 µM (active); in that of `COC(=O)C1CC2=C(CC(C)(C)CC2=O)N(c2ccccc2)C1=O` (centres undefined), “inactive”; in that of `CCCCNc1nc2c(c(=O)n(C)c(=O)n2C)n1Cc1cccc(OC)c1`, 6.31 µM (active).

For the compound `CN(c1ccccc1)S(=O)(=O)c1cccc(C(=O)NNC(=O)c2ccncc2)c1`, the activity change, negative = inhibition was -10.3% [at 8.37 µM] (inactive).

For the compound `CCCCOc1ccc(CON(C(C)=O)C(C)=O)cc1Cl`, the Potency result is “inactive”.

As for `C[C@@H]1ON(C)[C@H]2C[C@H]3c4cc(N5CCN(C)CC5)ccc4CCN3C(=O)[C@@H]12`, the Potency entry is “inactive”. Still for that read-out and setting: in the case of `Cn1c(C(=O)NCCN2CCc3ccccc3C2)cc2c(=O)[nH]c3ccccc3c21` it was “inactive”; in that of `CCCC(=O)N1CCN(c2nnc(-c3ccc(C)cc3)c3ccccc23)CC1`, 12.6 µM (active). On to `COc1ccc(OC)c(NC(=O)c2sc3nc(C)cc(C)c3c2N)c1`, for which the Potency result was “inactive”. Same read-out and setting: in the case of `COc1ccccc1CNC(=O)COC(=O)CNS(=O)(=O)c1ccc(NC(C)=O)cc1` it was “inactive”; in that of `COc1ccc(OCCCCN2CCC(C)CC2)cc1`, “inactive”; in that of `O=C1OC(Cc2ccccc2)C(c2ccccc2)C1=O` (centres undefined), “inactive”. In the case of `O=C(c1ccc(Cl)nc1)N1CCN(S(=O)(=O)c2ccc3c(c2)OCCO3)CC1`, the Potency result is “inactive”. `O=C(COc1ccc(F)cc1Br)NCC1COc2ccccc2O1` (centres undefined): the Potency result is “inactive”.

Turning to `Cn1c(=N)n(CC(O)c2cccs2)c2ccccc21` (centres undefined), the Potency entry was “inactive”. The same measure, in the same setting: in the case of `Cn1cccc1C(=O)Nc1nccs1` it was “inactive”; in that of `Oc1cccc(/C=N/Nc2ccc(Cl)nn2)c1O`, 2.51 µM (active).

Consider `CNC[C@@H]1Oc2c(NS(C)(=O)=O)cccc2C(=O)N([C@@H](C)CO)C[C@H]1C`, for which the Potency result is “inactive”.

As for `CC1(C)CC[C@@]2(C(=O)O)C(C1)C1=CCC3[C@@]4(C)CC[C@H](O)C(C)(C)C4CC[C@@]3(C)[C@]1(C)C[C@H]2O` (some centres undefined), the Potency result was “inactive”. Same read-out and setting: in the case of `C#CCOCCOCCOCCNc1nc(N2CCN(C(=O)[C@H](CO)n3cc([C@@H](N)C(C)C)nn3)CC2)nc(N2CCN(C(=O)[C@H](CCC(=O)O)n3cc([C@@H](N)[C@H](C)CC)nn3)CC2)n1` it was “inactive”; in that of `Cc1ccc(-c2nc(CSCC(=O)NC3CCN(Cc4ccccc4)CC3)c(C)o2)cc1`, 12.6 µM (active).

For `Cc1cccc(-n2ncc(Cl)c(Cl)c2=O)c1`, the Potency was 11.2 µM (active). As to `COCCCNC(=O)/C=C/c1ccc(OCc2c(F)cccc2Cl)cc1`, the Potency entry was “inactive”. On the same count and under the same terms, in the case of `CC(C)Oc1ccc(C(=O)NCC(=O)Nc2ccc3c(c2)CCC3)cc1` it was “inactive”; in that of `Cc1cc(N/N=C/c2ccccc2F)c2ccccc2n1`, “inactive”. On the same count and under the same terms, in the case of `O=C1CCC/C=C/C[C@@H](CC(=O)N(CCO)Cc2ccccc2)C(=O)NC[C@H](c2ccccc2)O1` it was “inactive”; in that of `CN1CCN(c2ccc(NC(=O)c3ccccc3)cc2)CC1`, “inactive”. Still for that read-out and setting: in the case of `CCOC(=O)CC1(NC(=O)c2cc(COc3cncc(Cl)c3)on2)CCCCC1` it was 10 µM (active); in that of `COc1ccc(C(=O)N2CCN(c3ncccn3)CC2)cc1S(=O)(=O)N1CCOCC1`, “inactive”; in that of `Brc1ccc(OCCn2ccnc2)cc1`, “inactive”. As to `CCOC(=O)CSc1nnc(-c2ccco2)n1C`, the Potency entry was “inactive”. The same measure, in the same setting: in the case of `CCS(=O)(=O)N1CCCC(C(=O)NCc2ccc(C)cc2)C1` (centres undefined) it was “inactive”; in that of `O=C(O)c1ccc(Cn2c(=S)[nH]c3cc(Cl)ccc3c2=O)cc1`, “inactive”. Still for that read-out and setting: in the case of `Cc1[nH]c(=O)c(C(=O)/C=C/c2ccccc2)c2c1CCCC2` it was 14.1 µM (active); in that of `COc1cccc(CC(=O)OCC(=O)NCc2ccc3c(c2)OCO3)c1`, “inactive”; in that of `Cc1cc(C)c(C)c(S(=O)(=O)Nc2cccnc2)c1C`, “inactive”.

With `CN(C(=O)Cn1nnc(-c2ccc(F)cc2)n1)C1CCS(=O)(=O)C1` (centres undefined), the Potency entry is “inactive”. Same read-out and setting: in the case of `O=C(Nc1cccc(-c2cccc(Cl)c2)c1)C1CCN(C2CCC2)CC1` it was 12.6 µM (active).

With `CS(=O)(=O)N(CC(O)Cn1c2ccccc2c2ccccc21)c1cccc2ccccc12` (centres undefined), the Potency was 11.2 µM (active).

`COc1ccc(OC)c(C(c2nnnn2C(C)(C)C)N2CCc3ccccc3C2)c1` (centres undefined): the Potency is 7.94 µM (active). Still for that read-out and setting: in the case of `O=C(c1ccc(Cl)s1)N(Cc1nnc(-c2ccccc2Cl)o1)C1CC1` it was “inactive”. The same measure, in the same setting: in the case of `COc1cc(CC(=O)Nc2nc(-c3ccc(F)c(F)c3)cs2)cc(OC)c1OC` it was 10 µM (active); in that of `CC(OC(=O)C1CC(=O)N(Cc2ccccc2)C1)C(=O)Nc1ccccc1[N+](=O)[O-]` (centres undefined), “inactive”. Consider `CC(C)(C)c1ccc(OC2=CS(=O)(=O)c3ccccc32)cc1`, for which the Potency result was “inactive”. `CCOc1ccc2oc(C(=O)N(CC)CC(=O)Nc3ccc(NC(C)=O)cc3)c(C)c2c1`: the Potency result is “inactive”. For `CC(Nc1nc(N2CCCC2)nc2ccccc12)c1ccccc1` (centres undefined), the Potency is 10 µM (active). Same read-out and setting: in the case of `COc1ccc(NC(=O)/C(N=Nc2cccc(S(=O)(=O)Nc3ccc(SC(F)F)cc3)c2)=C(\C)O)cc1` it was “inactive”.
